Experimental data published in paper PMC5540273 (PLoS ONE, 2017).

What was measured:
Details in all cases: concentration: 1 μM, replicates: in singlicate; n = 1
ACVR1B = tested on: ACVR1B
ACVR1 = tested on: ACVR1
ACVR2A = tested on: ACVR2A
ACVR2B = tested on: ACVR2B
ACVRL1 = tested on: ACVRL1
ADCK3 = tested on: T1, ADCK3
T1 construct: gene CABC1

ADCK4 = tested on: ADCK4
AKT1 = tested on: AKT1
AKT2 = tested on: AKT2
AKT3 = tested on: AKT3
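Note: KINOMEscan kinase panel screen.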

Row | SMILES | %Inh (ACVR1B) | %Inh (ACVR1) | %Inh (ACVR2A) | %Inh (ACVR2B) | %Inh (ACVRL1) | %Inh (ADCK3) | %Inh (ADCK4) | %Inh (AKT1) | %Inh (AKT2) | %Inh (AKT3)
1 | Nc1nc(N)c2nc(-c3ccccc3)[nH]c2n1 [SKF-12778] | 18% | 6% | 27% | 26% | 3% | 0% | 22% | 15% | 8% | 15%
2 | Nc1n[nH]c2ncc(-c3ccccc3)cc12 [SB-517081] | 0% | 8% | 0% | 5% | 0% | 7% | 19% | 0% | 12% | 0%
3 | COc1ccc(-n2cnc3c(N)ncnc32)cc1 [SKF-97236] | 21% | 7% | 35% | 32% | 10% | 0% | 0% | 0% | 1% | 11%
4 | COc1ccc(-c2coc3ccc(-c4nnc(SCc5cccc(C#N)c5)o4)cc23)cc1 | 6% | 6% | 0% | 0% | 0% | 21% | 0% | 0% | 2% | 0%
5 | C[C@@H]1CC[C@H](C(=O)NC2CCCCC2)CN1c1cc(-c2ccc3c(N)n[nH]c3c2)nc(N)n1 [GSK2291363] | 0% | 0% | 0% | 0% | 0% | 22% | 49% | 0% | 11% | 0%
6 | COc1cc2nccc(Nc3cccc(Oc4ccccc4)c3)c2cc1OC.Cl [GW284543] | 12% | 0% | 0% | 0% | 0% | 32% | 22% | 0% | 7% | 0%
7 | O=C1NC(=O)C(c2ccccc2)=C1Nc1cccc(O)c1 [SB-390534] | 0% | 22% | 0% | 0% | 0% | 0% | 0% | 0% | 0% | 0%
8 | CCC(=O)c1c(-c2ccccc2)c2cc(Cl)ccc2c(=O)n1Cc1cc(C(=O)NC2CC2)n(C)n1 | 0% | 0% | 0% | 0% | 0% | 0% | 10% | 0% | 7% | 0%
9 | Cl.NS(=O)(=O)c1cccc(Nc2cc(-c3ccc(F)cc3)n[nH]2)c1 [GW824645] | 0% | 0% | 0% | 0% | 0% | 0% | 0% | 0% | 0% | 0%
10 | COc1cc(Nc2ccnc3ccc(C(F)(F)F)cc23)cc(OC)c1OC [GW577382] | 0% | 67% | 0% | 0% | 52% | 86% | 54% | 0% | 20% | 0%
11 | Cl.c1ccc(Cn2cnc3cc(Nc4ncnc5ccccc45)ccc32)cc1 [GW272142] | 0% | 17% | 0% | 2% | 0% | 13% | 34% | 0% | 3% | 0%
12 | COC(=O)c1c(-c2ccccc2)c2cc(Br)ccc2c(=O)n1Cc1ccc(NC(=O)CCC(=O)O)cc1 | 0% | 0% | 0% | 0% | 0% | 0% | 0% | 12% | 11% | 0%
13 | Cc1ccc(Oc2ccc(Nc3ncnc4cc[nH]c34)cc2C)cn1 | 27% | 2% | 0% | 0% | 0% | 16% | 0% | 17% | 0% | 0%
14 | Cc1cc(Nc2nc(-c3cccc(C)n3)nc3ccccc23)ccn1 [GW872411] | 73% | 0% | 2% | 13% | 0% | 0% | 0% | 0% | 0% | 2%
15 | COc1cccc(C2=C(Nc3cccc(C(=O)O)c3)C(=O)NC2=O)c1 [SB-390770] | 18% | 15% | 17% | 40% | 4% | 0% | 8% | 2% | 0% | 0%
16 | CCn1c(-c2nonc2N)nc2ccccc21 [SB-693162/GW549034] | 1% | 0% | 0% | 0% | 0% | 4% | 0% | 0% | 1% | 0%
17 | CCC(=O)c1c(-c2ccccc2)c2cc(Cl)ccc2c(=O)n1Cc1cc(S(C)(=O)=O)n(CC(N)=O)n1 | 0% | 0% | 14% | 0% | 0% | 29% | 0% | 0% | 0% | 0%
18 | CCCC(=O)Nc1n[nH]c2ncc(-c3cccc4ccccc34)cc12 [SB-642057] | 0% | 26% | 0% | 9% | 59% | 5% | 5% | 0% | 39% | 0%

Row | SMILES | %Inh (ACVR1B) | %Inh (ACVR1) | %Inh (ACVR2A) | %Inh (ACVR2B) | %Inh (ACVRL1) | %Inh (ADCK3) | %Inh (ADCK4) | %Inh (AKT1) | %Inh (AKT2) | %Inh (AKT3)
19 | Cc1nn2c(=O)cc(N3CCOCC3)nc2n1Cc1cccc(Cl)c1Cl [GSK2342769] | 0% | 12% | 0% | 0% | 42% | 10% | 4% | 0% | 14% | 0%
20 | Cc1nnc(-c2ccc(C)c(-c3ccc(C(=O)O)cc3)c2)o1 [GW608005] | 0% | 4% | 0% | 0% | 0% | 0% | 0% | 0% | 6% | 0%
21 | COc1cc(OC)cc(-c2cc3cnc(N)nc3nc2NC(=O)NC(C)(C)C)c1 | 10% | 0% | 0% | 0% | 0% | 0% | 0% | 4% | 11% | 24%
22 | O=C(Nc1n[nH]c2nc(-c3ccccc3)c(Br)cc12)C1CC1 [SB-708998] | 0% | 21% | 24% | 7% | 21% | 4% | 1% | 7% | 4% | 0%
23 | Fc1cccc(CSc2nnc(-c3ccc4c(c3)CCO4)o2)c1 | 17% | 0% | 0% | 0% | 0% | 0% | 6% | 12% | 14% | 0%
24 | COc1ccc(CNC(=O)NC2CCN(c3ccnc(Nc4ccc(F)cc4)n3)C2)cc1 (centres unmarked) [GSK1379706] | 0% | 49% | 0% | 5% | 0% | 29% | 48% | 0% | 0% | 0%
25 | COc1cc(Nc2nccc(N3CCC(NC(=O)C(C)c4ccc(Cl)cc4)C3)n2)cc(OC)c1OC (centres unmarked) [GSK1379757] | 0% | 4% | 0% | 12% | 0% | 3% | 69% | 0% | 0% | 0%
26 | FC(F)(F)c1ccc(-c2ncn(CCCN3CCOCC3)c2-c2ccncc2)cc1 [SB-217780] | 10% | 0% | 0% | 0% | 4% | 1% | 8% | 0% | 0% | 28%
27 | Nc1nccc2scc(-c3ccc4c(c3)CCN4C(=O)Cc3ccccc3)c12 [GSK2576924] | 0% | 10% | 42% | 0% | 0% | 13% | 0% | 0% | 11% | 0%
28 | Cc1c(Cn2c(C)nn3c(=O)cc(N4CCO[C@H](C)C4)nc23)cccc1C(F)(F)F [GSK2373690] | 0% | 2% | 3% | 0% | 0% | 22% | 24% | 0% | 6% | 28%
29 | Nc1nc(-c2ccccc2F)c(-c2ccnc3ccccc23)s1 [GW560459] | 0% | 6% | 0% | 0% | 0% | 0% | 22% | 0% | 0% | 0%
30 | Cn1c(=O)c(F)c(Nc2ccc(I)cc2F)c2c(=O)n(OC[C@H](O)CO)cnc21 | 0% | 14% | 29% | 28% | 1% | 21% | 0% | 15% | 0% | 0%
31 | Cc1nnc(-c2ccc3ncn(-c4ccc(S(C)=O)cc4)c3c2)o1 (centres unmarked) | 15% | 0% | 0% | 0% | 9% | 5% | 0% | 0% | 0% | 0%
32 | Cc1ccccc1COc1cc(-n2cnc3cc(Cl)ccc32)sc1C(N)=O [GW813349] | 0% | 0% | 10% | 19% | 3% | 12% | 0% | 0% | 3% | 6%
33 | CCn1c(-c2ccoc2)nc2cnccc21 [SB-733887] | 0% | 15% | 0% | 18% | 0% | 10% | 20% | 0% | 14% | 0%
34 | CCC(=O)c1c(-c2ccccc2)c2cc(Cl)ccc2c(=O)n1Cc1ccc(C(=O)O)cc1 | 0% | 11% | 0% | 0% | 0% | 0% | 0% | 0% | 0% | 0%
35 | O=C(NCc1cccs1)c1cc(C(=O)c2c(Cl)cccc2Cl)c[nH]1 [GW823670] | 12% | 0% | 0% | 0% | 5% | 0% | 0% | 0% | 0% | 0%
